# Calls of active or inactive are those of the source. Rule for the calls, unless noted: active = hit-call score of the fitted dose curve at least 0.9, where 1 is the maximum; inactive = score below 0.9.
# Experiments:
# [1] = read-out: TIMP metallopeptidase inhibitor 2 (TIMP2), TIMP2 (gene 7077); test: BSK_hDFCGF_TIMP2: BioMAP Diversity Plus: hDFCGF Assay for TIMP metallopeptidase inhibitor 2 (TIMP2) Biomarker Activity (AID 2284289); details: primary human foreskin fibroblasts
# Summary of the method: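 Primary human foreskin fibroblasts in the hDFCGF system, dosed for 24 h; TIMP-2 level measured by ELISA, fitted in the positive direction against DMSO; cytotoxicity checked in parallel by sulforhodamine B total protein staining.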
# [2] = read-out: Interleukin-1 alpha (IL1a), IL1A (gene 3552); test: BSK_IMphg_IL1a: BioMAP Diversity Plus: IMphg Assay for Interleukin-1 alpha (IL1a) Biomarker Activity (AID 2284290); details: primary human endothelial cells with macrophages
# Summary of the method: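 Human venular endothelial cells co-cultured with macrophages, IMphg system. IL-1α is measured by ELISA 24 h after dosing and fitted in the positive direction against DMSO. Cytotoxicity is assessed by SRB staining of parallel cultures.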
# [3] = read-out: E-selectin (Homo sapiens) (UniProt P16581); test: BSK_IMphg_ESelectin: BioMAP Diversity Plus: IMphg Assay for Eselectin Biomarker Activity (AID 2284291); details: primary human endothelial cells with macrophages
# Summary of the method: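 Human venular endothelial cell–macrophage co-culture, E-selectin measured by ELISA 24 h after chemical dosing. Signal fitted in the positive direction against DMSO as negative control and baseline.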
# [4] = BSK_IMphg_SRB: Viability Assessment in the BioMAP Diversity Plus: IMphg Assay (AID 2284292); details: primary human endothelial cells with macrophages;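 note: measured one day after compound addition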
# Summary of the method: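 Human venular endothelial cells with macrophages, 24 h after chemical dosing; total protein by 0.1% SRB staining after 10% TCA fixation, read at 560 nm. Positive-direction fitting versus DMSO baseline.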
# [5] = read-out: Macrophage colony-stimulating factor (MCSF), CSF1 (gene 1435); test: BSK_IMphg_MCSF: BioMAP Diversity Plus: IMphg Assay for Macrophage colony-stimulating factor (MCSF) Biomarker Activity (AID 2284293); details: primary human endothelial cells with macrophages
# Summary of the method: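 Co-culture of human venular endothelial cells and macrophages, 24 hours of chemical exposure. M-CSF quantified by ELISA, with parallel SRB total-protein staining for cytotoxicity; activity fitted relative to DMSO.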
# [6] = BSK_IMphg_SRB.Mphg: Macrophage Viability Assessment in the BioMAP Diversity Plus: IMphg Assay (AID 2284295); details: primary human endothelial cells with macrophages
# Summary of the method: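 Venular endothelial cells co-cultured with macrophages, read 24 h after dosing. Total protein measured by 0.1% SRB staining after 10% TCA fixation, absorbance at 560 nm. Fitted in positive direction against DMSO baseline.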
# [7] = read-out: Thrombomodulin, THBD (gene 7056); test: BSK_LPS_Thrombomodulin: BioMAP Diversity Plus: LPS Assay for Thrombomodulin Biomarker Activity (AID 2284296); details: primary human HUVEC with PBMC
# Summary of the method: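 Human umbilical vein endothelial cells co-cultured with PBMC and stimulated with LPS; cell-surface thrombomodulin measured by ELISA 24 hours after compound. Gain or loss versus DMSO; cytotoxicity checked by SRB staining in parallel cultures.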
# CD69, CD69 (gene 969) = test: BSK_LPS_CD69: BioMAP Diversity Plus: LPS Assay for CD69 Biomarker Activity (AID 2284303); details: primary human HUVEC with PBMC
# Summary of the method: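 Human umbilical vein endothelial cells co-cultured with PBMC under LPS stimulation, chemical exposure 24 h; cell-surface CD69 measured by ELISA and fitted in the positive direction versus DMSO.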
# TTR (gene 7276) = test: CCTE_GLTED_hTTR_0.5uM: CCTE's human Transthyretin (hTTR) Inhibition Assay, with 0.5uM TTR, Great Lakes Toxicology and Ecology Division (GLTED) Lab (AID 2284320)
# Summary of the method: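 Cell-free displacement assay in which human TTR at 0.5 uM was incubated with test chemical for 2 h. Displacement of the ANSA probe was read by fluorescence at 380 nm excitation/475 nm emission. Loss of signal was fitted in the positive direction versus DMSO.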
# [8] = Tanguay_ZF_120hpf_CRAN: Oregon State University Tanguay Lab 120 Hour Post-fertilization zebrafish Assay for Craniofacial Malformation (AID 2284397)
# Summary of the method: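 Dechorionated Tropical 5D wild-type zebrafish embryos, one per well, were statically exposed from 6 to 120 hpf at 28C in 0.64% DMSO, with 5uM trimethyltin chloride as positive control. Craniofacial malformation was scored present/absent by brightfield microscopy, relative to DMSO.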
# [9] = Tanguay_ZF_120hpf_AXIS: Oregon State University Tanguay Lab 120 Hour Post-fertilization zebrafish Assay for Axial Malformation (AID 2284398)
# Summary of the method: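 Dechorionated 5D wild-type zebrafish embryos exposed statically, one per well, from 6 to 120 hpf at 28C, 0.64% DMSO. Axial malformation scored as present/absent by brightfield microscopy at 120 hpf; dead embryos not scored.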
# [10] = Tanguay_ZF_120hpf_EDEM: Oregon State University Tanguay Lab 120 Hour Post-fertilization zebrafish Assay for Edema Malformation (AID 2284400)
# Summary of the method: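 Dechorionated Tropical 5D wild-type embryos, one per well, statically exposed from 6 to 120 hpf at 28C in 0.64% DMSO. Edema scored present/absent by brightfield microscopy at 120 hpf; dead embryos not scored; fit versus DMSO.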
# [11] = CCTE_Deisenroth_5AR_NBTE_donor: CCTE's 5alpha-reductase NanoBRET Target Engagement Assay […], Deisenroth Lab (AID 2284319); details: actives raise or lower the signal
# Summary of the method: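 In this secondary endpoint, donor luminescence from SRD5A2-NanoLuc in transfected HEK293T flags artifacts. Test chemical (10 nM - 29.9 uM) is present five hours, tracer the last two; mock-tracer wells run plate-matched; data fitted bidirectionally against DMSO.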
# [12] = CCTE_Deisenroth_5AR_NBTE_acceptor: CCTE's 5alpha-reductase NanoBRET Target Engagement Assay - Autofluorescence Screen, Deisenroth Lab (AID 2284321); details: actives raise or lower the signal;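 note: compound fluorescence in the acceptor channel under 460 nm excitation flags autofluorescence artifacts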
# Summary of the method: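 Acceptor-channel fluorescence flags artifacts, with excitation fixed at 460 nm. Nominal 100 uM chemical samples were read in triplicate runs, and signal changes were fitted in both directions relative to DMSO.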
# SRD5A2 (gene 6716) = test: CCTE_Deisenroth_5AR_NBTE_ratio: CCTE's 5alpha-reductase NanoBRET Target Engagement Assay - Ratio, Deisenroth Lab (AID 2284322); details: actives raise or lower the signal
# Summary of the method: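 Reverse-transfect HEK293T with pNLF1-C-SRD5A2, express 20 h. Pre-incubate cells with chemical 3 h (8-point series, 10 nM - 29.9 uM, duplicate). Add testosterone tracer, 2 h more. Add substrate/inhibitor, read donor and acceptor emission.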
# SERPINA7 (gene 6906) = test: CCTE_GLTED_hTBG: CCTE's human Thyroxine-binding Globulin (TBG) Inhibition Assay, Great Lakes Toxicology and Ecology Division (GLTED) Lab (AID 2284343; active = hit-call score of the fitted dose curve at least 0.9, where 1 is the maximum;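 note: active chemicals lower fluorescence versus DMSO baseline by displacing probe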)
# Summary of the method: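 Cell-free binding assay in which human TBG is incubated with test chemical for 2 hours and displacement of the fluorescent probe ANSA is read at 380 nm excitation/475 nm emission. Activity is fitted against DMSO as the negative control.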
# IYD (gene 389434) = test: CCTE_GLTED_hIYD: CCTE's human Iodotyrosine Deiodinase (xIYD) Inhibition Assay, Great Lakes Toxicology and Ecology Division (GLTED) Lab (AID 2284317; active = hit-call score of the fitted dose curve at least 0.9, where 1 is the maximum;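 note: cell-free human IYD enzyme made in baculovirus insect cells; iodide freed from monoiodotyrosine measured by cerium arsenite color change at 420 nm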)
# Summary of the method: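 Human IYD expressed in a baculovirus-insect cell system was incubated 3 h with monoiodotyrosine and test chemical. Released iodide, separated on Dowex columns, was quantified by the Sandell-Kolthoff reaction at 420 nm; plates were normalized to MNT and DMSO/NaOH controls.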
# Chain of E-selectin (Homo sapiens) (P16581 whole entry, looked up): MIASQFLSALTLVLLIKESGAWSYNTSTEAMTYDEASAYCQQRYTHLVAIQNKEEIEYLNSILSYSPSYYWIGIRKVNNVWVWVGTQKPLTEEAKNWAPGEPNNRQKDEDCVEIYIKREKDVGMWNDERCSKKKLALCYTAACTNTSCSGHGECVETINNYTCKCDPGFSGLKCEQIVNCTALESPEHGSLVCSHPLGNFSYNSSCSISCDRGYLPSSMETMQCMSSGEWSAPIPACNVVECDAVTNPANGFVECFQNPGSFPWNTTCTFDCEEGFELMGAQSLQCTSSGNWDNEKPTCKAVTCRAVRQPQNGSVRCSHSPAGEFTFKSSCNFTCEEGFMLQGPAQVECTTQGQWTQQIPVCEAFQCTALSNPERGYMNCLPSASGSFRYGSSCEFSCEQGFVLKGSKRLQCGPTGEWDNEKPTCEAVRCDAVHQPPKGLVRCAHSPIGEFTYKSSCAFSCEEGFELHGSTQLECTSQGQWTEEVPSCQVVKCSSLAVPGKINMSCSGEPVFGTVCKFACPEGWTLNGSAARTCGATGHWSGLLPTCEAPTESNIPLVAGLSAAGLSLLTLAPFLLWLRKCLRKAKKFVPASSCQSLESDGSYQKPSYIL
smiles,measurement,setting,value
FC(F)(F)C(F)(F)C(F)(F)C(F)(F)C(F)(F)C(F)(F)C(F)(F)CCI,outcome,[1],inactive
same,outcome,[2],inactive
same,outcome,[3],inactive
same,outcome,[4],inactive
same,outcome,[5],inactive
same,outcome,[6],inactive
same,outcome,[7],inactive
same,outcome,"CD69, CD69 (gene 969)",inactive
same,AC50,TTR (gene 7276),22.5 µM (active)
same,outcome,[8],inactive
same,outcome,[9],inactive
same,outcome,[10],inactive
CCCCCCCCCc1ccc(OCCO)cc1,AC50,[11],40.3 µM (active)
same,AC50,[12],19.1 µM (active)
same,AC50,SRD5A2 (gene 6716),88.8 µM (active)
same,AC50,SERPINA7 (gene 6906),50 µM (active)
CCCCCCCCCCCCCC[P+](CCCC)(CCCC)CCCC,AC50,IYD (gene 389434),97.6 µM (active)
same,AC50,[11],13.1 µM (active)
same,AC50,SRD5A2 (gene 6716),22.9 µM (active)
OCC(F)(F)C(F)(F)C(F)(F)C(F)(F)C(F)(F)C(F)(F)CO,outcome,[1],inactive
same,outcome,[2],inactive
same,outcome,[3],inactive
same,outcome,[4],inactive
same,outcome,[5],inactive
same,outcome,[6],inactive
same,outcome,[7],inactive
same,outcome,"CD69, CD69 (gene 969)",inactive
same,AC50,TTR (gene 7276),11.2 µM (active)
same,outcome,[8],inactive
same,outcome,[9],inactive
same,outcome,[10],inactive
CN(C(=O)C(F)(F)C(F)(F)C(F)(F)F)[Si](C)(C)C,outcome,[1],inactive
same,outcome,[2],inactive
same,outcome,[3],inactive
same,outcome,[4],inactive
same,outcome,[5],inactive
same,outcome,[6],inactive
same,outcome,[7],inactive
same,outcome,"CD69, CD69 (gene 969)",inactive
same,outcome,[8],inactive
same,outcome,[9],inactive
same,outcome,[10],inactive
